The values that follow come from PubChem BioAssay AID1486 (The Scripps Research Institute Molecular Screening Center, 2009).

Out of some 220,000 compounds screened, about 2,400 (1.1%) were called active.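 The calls were made as follows: active = inhibition above a per-campaign cutoff, the mean inhibition of all tested compounds plus 3 SD (cut at about 27% in these data); inactive = the rest.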 What follows is part of a selection rich in actives, with near analogues and random picks from the rest.

In general, inhibition refers to the relative decrease from the control value, in per cent.

The assay can be described thus: growth loss in parental Ba/F3 cells – cell-based, murine pro-B, CellTiter-Glo luminescence, counter-screen for JAK2V617F inhibitor project (AID 1486).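 Also: 0% = DMSO wells and 100% = JAK Inhibitor I control wells.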 The conditions noted are these: Ba/F3 parental viability, CellTiter-Glo ATP luminescence; at 5.6 µM; hits give high values.
For the compound `O=C(COC(=O)CNC(=O)c1ccccc1F)NCC(F)(F)F`, the inhibition is 0.89% (inactive).

Consider `O=C1CCCC(O)=C1C=NCCc1ccccc1`, for which the inhibition was 42.9% (active).

As to `Cc1cc2cc(CNC(=O)c3cccs3)ccc2[nH]1`, the inhibition is 39% (active).

Regarding `COCC(C)n1c(C)cc(C(=O)COc2ccc(C)nc2[N+](=O)[O-])c1C` (stereo not drawn), the inhibition is 3.84% (inactive).

Turning to `CN(Cc1ccccc1)Cc1ccccc1F`, the inhibition is 10.4% (inactive).

As to `CC1=C/C(=N\OS(=O)(=O)c2ccccc2)C=CC1=O`, the inhibition was 32.1% (active).

Regarding `COc1ccccc1Nc1nc(N)nc(CN(C)C2CCCCC2)n1`, the inhibition is 0.48% (inactive).

On to `COc1ccc(Nc2cc(C)nc(-n3nc(C)cc3C)n2)cc1`, for which the inhibition is 78% (active).

As to `O=S(=O)(NCc1ccco1)c1cnc(Cl)c(Cl)c1`, the inhibition was -2.02% (inactive).

For the compound `O=C(O)CC1=C(Nc2ccccc2)C(=O)N(c2ccccc2)C1c1ccc(Cl)cc1` (stereo not drawn), the inhibition is 1.11% (inactive).

For the compound `CC(=O)NCc1ccc(S(=O)(=O)NC2CCN(Cc3ccccc3)CC2)cc1`, the inhibition was -3.37% (inactive).

For the compound `S=c1[nH]nc(-c2ccccc2)n1/N=C/c1c[nH]c2ccccc12`, the inhibition is 0.81% (inactive).

Regarding `Cc1ccc(Nc2c3c(nc4ccccc24)CCC3)cc1`, the inhibition is -1.93% (inactive).

For the compound `Fc1ccc2[nH]c3c(N4CCSCC4)ncnc3c2c1`, the inhibition was 2.75% (inactive).

In the case of `Cc1ccccc1-c1nc(C#N)c(NCc2ccco2)o1`, the inhibition was 11.3% (inactive).

On to `Cc1ccc(NC(=O)OCc2cncs2)cc1`, for which the inhibition is 8.02% (inactive).

With `CC(C)c1cc(CN2CCOCC2)cc(C(C)C)c1O`, the inhibition was -1.01% (inactive).

Turning to `CC(=O)c1ccc2c(c1)OCCOCCOc1ccc(C(C)=O)cc1OCCOCCO2`, the inhibition is 6.46% (inactive).

Consider `COC(=O)CCNC(=O)c1ccc2[nH]c(C)c(C)c2c1`, for which the inhibition was 3.29% (inactive).

On to `COc1ccc(CS(=O)/C(Cl)=C(/Cl)C(=O)Nc2ccc(OC)nc2)cc1` (stereo not drawn), for which the inhibition is 104% (active).

Turning to `c1ccc(Cc2cc[n+](Cc3ccccc3)cc2)cc1`, the inhibition was 71.7% (active).

Take `Cc1cc(C)c2nc(-c3cccnc3)cc(C(=O)Nc3ccc(S(=O)(=O)Nc4onc(C)c4C)cc3)c2c1`: the inhibition is 8.53% (inactive).

As to `COc1ccc(OCC(=O)NNC(=O)c2cccc(C)c2)cc1`, the inhibition is 1.18% (inactive).

For `COC(=O)C(C)Sc1nc2c(c(=O)n(C)c(=O)n2C)n1Cc1cccc(C)c1` (stereo not drawn), the inhibition was 4% (inactive).

On to `Cc1cc(N)n(-c2ccc(S(=O)(=O)N3CCCC3)cc2[N+](=O)[O-])n1`, for which the inhibition was 4.29% (inactive).

On to `COC(=O)C(NC(=O)c1ccc(OC)cc1)(Nc1ncc(S(=O)(=O)c2ccc([N+](=O)[O-])cc2)s1)C(F)(F)F` (stereo not drawn), for which the inhibition is -1.49% (inactive).

With `Cc1cc(C)c(C(N)=O)c(Cl)n1`, the inhibition is 1.66% (inactive).

Regarding `COc1ccc(-c2csc(NC3OC(=O)c4ccccc43)n2)cc1` (stereo not drawn), the inhibition is -1.11% (inactive).

In the case of `O=C1CCCN1CCCNc1ncnc2c1[nH]c1ccccc12`, the inhibition is 2.08% (inactive).

In the case of `CCOc1ccccc1Oc1cn[nH]c1-c1ccc(OC)cc1O`, the inhibition is 94.7% (active).

On to `C=CCNC(=S)N1CCc2[nH]c3ccccc3c2C1`, for which the inhibition was 0.22% (inactive).

For `COC(=O)C(C)NC(=O)COc1ccc2ccccc2c1` (stereo not drawn), the inhibition was 1.41% (inactive).

For `CCOC(=O)c1c(-c2ccc(C)cc2)csc1/N=C(\C)C1=C(O)c2ccccc2C1=O`, the inhibition is -0.41% (inactive).

For `Cc1ccc(CC(=O)Nc2cccc(C#N)c2)cc1`, the inhibition was 6.45% (inactive).

For the compound `Cc1ccc(C(=O)N/N=C\c2cc(Br)c(Br)o2)cn1`, the inhibition is 1.1% (inactive).

As to `CCOCCCn1c(NN)nc2ccccc2c1=O`, the inhibition is 1.96% (inactive).

Take `CC(=O)N/C(=C/c1ccc(OC(F)F)cc1)C(=O)O`: the inhibition was 6.54% (inactive).

In the case of `Cn1c(-c2ccc(F)cc2)cnc1SCC(=O)NNC(=O)Cc1ccccc1`, the inhibition was 1.6% (inactive).

For the compound `C/C(=N\NC(=O)c1cccnc1)c1ccc(-n2ccnc2)cc1`, the inhibition was -0.08% (inactive).

Regarding `COc1ccc(S(=O)(=O)NCC2CCCN(C(=O)c3occc3C)C2)cc1` (stereo not drawn), the inhibition was 7.62% (inactive).

With `CCCN(CCC)CC(O)COc1ccccc1C(=O)Nc1ccccc1` (stereo not drawn), the inhibition was 1.95% (inactive).

With `CCNc1nc(-c2cc3ccccc3o2)cs1`, the inhibition was 3.67% (inactive).

Turning to `COc1ccc(Nc2nc(-c3ccccc3)cs2)cc1`, the inhibition was 4.08% (inactive).

As to `CC[C@H]1CN2CCc3cc(OC)c(OC)cc3[C@@H]2C[C@@H]1C[C@H]1NCCc2cc(OC)c(OC)cc21`, the inhibition is 100% (active).

For `CC(C)CC(=O)N1CCC(O)(CS(=O)(=O)Cc2ccccc2)CC1`, the inhibition is 50.5% (active).

Consider `CC1(C)CC(=O)C=C(N2CCCC2)C1`, for which the inhibition was -2.25% (inactive).

As for `c1cnn(-c2cc(N3CCOCC3)ncn2)c1`, the inhibition was 5.98% (inactive).

On to `COc1cccc(CC2(CO)CCCN(Cc3nc(-c4cccs4)oc3C)C2)c1` (stereo not drawn), for which the inhibition is 10.4% (inactive).

As for `COc1ccc(OC)c(Nc2nc(-c3ccc(O)c(O)c3)cs2)c1`, the inhibition is 7.93% (inactive).

As for `Cc1cc(CNC(=O)c2cccc([N+](=O)[O-])c2)c2ccccc2n1`, the inhibition was -2.87% (inactive).

Turning to `O=C(CNCc1cccs1)Nc1cc(S(=O)(=O)N2CCCC2)ccc1Cl`, the inhibition was -6.85% (inactive).

With `COc1ccc(F)cc1S(=O)(=O)Nc1ccc2c(c1)OCO2`, the inhibition is 3.23% (inactive).

In the case of `O=C(CSc1ccc(C(F)(F)F)cc1[N+](=O)[O-])NCCOc1ccccc1`, the inhibition was 3.21% (inactive).

As for `Oc1c(C(c2ccccn2)N2CCOCC2)ccc2cccnc12` (stereo not drawn), the inhibition is 2.22% (inactive).

In the case of `CC1CCCCN1S(=O)(=O)c1ccc(S(=O)(=O)N(CC(=O)Nc2ccccc2)Cc2cccs2)cc1` (stereo not drawn), the inhibition is 1.87% (inactive).

Take `CC(C)OCCCNc1ncnc2c1[nH]c1ccc(F)cc12`: the inhibition was 69.9% (active).

Consider `COc1ccc(C2=NOC(C(=O)NCc3ccco3)C2)cc1OC` (stereo not drawn), for which the inhibition was 64.1% (active).

As for `COc1ccc(C(=O)C2CCCN(C(=O)c3cnsn3)C2)c(C)c1` (stereo not drawn), the inhibition was -0.94% (inactive).
